Measurements published in PubChem BioAssay (NCI).
About 79,000 compounds went through this panel and 15% of them were active in at least one assay; those are over-represented in the sample as a whole. Active and inactive are the calls of the source. Rule as the data show it: active = growth inhibition above about 70%; inactive = the rest.

Tests used:
[1] = NCI Yeast Anticancer Drug Screen. Data for the wt1 strain (AID 149);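 also: 0% = growth of vehicle-treated wt1 cultures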; conditions: S. cerevisiae wt1 strain (SPY 50644) growth inhibition, hits give high values
In short: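 Readout: yeast growth inhibition, normalised to vehicle controls, in the wt1 strain exposed to test compounds.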

[2] = NCI Yeast Anticancer Drug Screen. Data for the rad50EPP+ strain (AID 151);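 also: 0% = growth of vehicle-treated control cultures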; conditions: S. cerevisiae rad50 mutant strain, hits give high values
In short: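 Genetically defined yeast (rad50EPP+, DNA damage repair alteration) is grown with compound, and inhibition of growth is expressed relative to vehicle-treated controls.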

[3] = NCI Yeast Anticancer Drug Screen. Data for the mgt1 strain (AID 153); conditions: S. cerevisiae mgt1 mutant growth inhibition, hits give high values
In short: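 In the mgt1 strain, test compounds were added and growth inhibition was determined relative to vehicle-treated controls.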

[4] = NCI Yeast Anticancer Drug Screen. Data for the rad50 strain (AID 155);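 also: 0% = growth of vehicle-only cultures of the same strain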; conditions: S. cerevisiae rad50 strain growth inhibition, hits give high values
In short: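 Compounds were tested on a yeast strain with an engineered DNA damage repair alteration; the reported value is growth inhibition normalised to vehicle treatment.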

[5] = NCI Yeast Anticancer Drug Screen. Data for the mec2-1 strain (AID 157); conditions: S. cerevisiae mec2-1 strain, hits give high values
In short: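 Each compound was tested on mec2-1 yeast, a strain altered in DNA damage repair or cell cycle control. Growth inhibition is reported relative to vehicle.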

[6] = NCI Yeast Anticancer Drug Screen. Data for the rad14 strain (AID 159);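 also: 0% = growth of vehicle-treated control cultures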; conditions: S. cerevisiae rad14 strain growth inhibition, hits give high values
In short: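 Compound-treated yeast with a defined DNA-repair lesion; growth inhibition normalised to vehicle-treated cultures.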

[7] = NCI Yeast Anticancer Drug Screen. Data for the sgs1 mgt1 strain (AID 161);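 also: 0% = growth of cultures given vehicle only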; conditions: S. cerevisiae sgs1 mgt1 strain, hits give high values
In short: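 Mutant yeast exposed to compound; growth scored against vehicle-only wells.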

[8] = NCI Yeast Anticancer Drug Screen. Data for the CLN2oe strain (AID 163);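 also: 0% = growth of vehicle-only control cultures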; conditions: S. cerevisiae CLN2oe strain, hits give high values
In short: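 First, the altered yeast strain was treated with each compound; second, its growth was measured; finally, inhibition was derived by comparison with vehicle controls.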

[9] = NCI Yeast Anticancer Drug Screen. Data for the cln2 rad14 strain (AID 165);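 also: 0% = growth equal to vehicle treated cultures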; conditions: S. cerevisiae cln2 rad14 strain, hits give high values
In short: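 Test compounds were added to cln2 rad14 yeast cultures; inhibition of growth was then determined by comparison with vehicle treatment.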

[10] = NCI Yeast Anticancer Drug Screen. Data for the bub3 strain (AID 167); conditions: S. cerevisiae bub3 mutant strain, hits give high values
In short: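 Growth of a checkpoint-deficient yeast mutant is measured after compound exposure. Values represent inhibition relative to vehicle.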

[11] = NCI Yeast Anticancer Drug Screen. Data for the wt2 strain (AID 169);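 also: 0% = growth of vehicle-treated yeast cultures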; conditions: S. cerevisiae wt2 strain growth inhibition, hits give high values
In short: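 The panel's yeast strains carry defined changes in DNA repair or cell cycle genes. Each strain is grown with compound, and growth loss is scored relative to vehicle.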

[12] = NCI Yeast Anticancer Drug Screen. Data for the mlh1 strain (AID 171);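 also: 0% = growth of vehicle-treated control cultures of the same strain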; conditions: S. cerevisiae mlh1 strain growth inhibition, hits give high values
In short: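 Inhibition values reflect reduced yeast growth in the presence of compound, referenced to vehicle controls, using a strain chosen for its alteration in DNA repair or cell cycle control.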

[13] = NCI Yeast Anticancer Drug Screen. Data for the sgs1 strain (AID 173);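 also: 0% = growth of vehicle-only control cultures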; conditions: S. cerevisiae sgs1 mutant, hits give high values
In short: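 Vehicle-treated cultures served as reference for growth inhibition of a yeast strain altered in DNA damage repair or cell cycle control after compound exposure.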

[14] = NCI Yeast Anticancer Drug Screen. Data for the mlh1 rad18 strain (AID 175); conditions: S. cerevisiae mlh1 rad18 strain growth inhibition, hits give high values
In short: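 Inhibition values reflect reduced growth of mutant yeast versus vehicle-treated controls following compound exposure; the mutations affect DNA damage repair.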

[15] = NCI Yeast Anticancer Drug Screen. Data for the rad18 strain (AID 177); conditions: S. cerevisiae rad18 mutant growth inhibition, hits give high values
In short: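 Steps: expose repair-mutant yeast to compound; measure growth; express as inhibition relative to vehicle control.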

[16] = at 5.0 µM (retest, dose inferred, filed as 0.5)
[17] = at 50.0 µM (retest, dose inferred, filed as 5.0)

Measured: growth inhibition

O=[N+]([O-])c1ccc2nnnn2c1
active: [2]; at 100.0 µM 79% | [4]; [17] 71% | [4]; at 50.0 µM 75.8% | [7]; [17] 86% | [10]; [17] 78% | [13]; at 100.0 µM 72% | [14]; [16] 78% | [14]; [17] 93%
inactive: [1]; at 1.2 µM 1% | [1]; at 3.7 µM 2% | [1]; at 11.0 µM 7% | [1]; at 33.0 µM 11% | [1]; at 100.0 µM 19% | [2]; at 1.2 µM -2% | [2]; at 3.7 µM -1% | [2]; at 11.0 µM 15% | [2]; at 33.0 µM 50% | [3]; at 1.2 µM 0% | [3]; at 3.7 µM 2% | [3]; at 11.0 µM 4% | [3]; at 33.0 µM 23% | [3]; at 100.0 µM 18% | [4]; at 1.2 µM -3% | [4]; at 3.7 µM -1% | [4]; [16] 10% | [4]; at 11.0 µM 3% | [4]; at 33.0 µM 10% | [4]; at 100.0 µM 21% | [5]; at 1.2 µM -1% | [5]; at 3.7 µM 2% | [5]; [16] 3% | [5]; at 11.0 µM 4% | [5]; at 33.0 µM 12% | [5]; [17] 23% | [5]; at 50.0 µM 43.9% | [5]; at 100.0 µM 43% | [6]; at 1.2 µM -1% | [6]; at 3.7 µM 0% | [6]; at 11.0 µM 5% | [6]; at 33.0 µM 10% | [6]; at 100.0 µM 30% | [7]; [16] 29% | [7]; at 50.0 µM 60.8% | [8]; at 1.2 µM -5% | [8]; at 3.7 µM 1% | [8]; at 11.0 µM -1% | [8]; at 33.0 µM -7% | [8]; at 100.0 µM 1% | [9]; [16] 2% | [9]; [17] 28% | [9]; at 50.0 µM 29.9% | [10]; at 1.2 µM -3% | [10]; at 3.7 µM -1% | [10]; [16] 21% | [10]; at 11.0 µM 1% | [10]; at 33.0 µM 3% | [10]; at 50.0 µM 34% | [10]; at 100.0 µM 21% | [11]; at 1.2 µM 0% | [11]; at 3.7 µM 1% | [11]; at 11.0 µM 7% | [11]; at 33.0 µM 14% | [11]; at 100.0 µM 25% | [12]; at 1.2 µM 0% | [12]; at 3.7 µM 1% | [12]; at 11.0 µM 4% | [12]; at 33.0 µM 14% | [12]; at 100.0 µM 34% | [13]; at 1.2 µM 1% | [13]; at 3.7 µM 7% | [13]; at 11.0 µM 15% | [13]; at 33.0 µM 30% | [14]; at 50.0 µM 61.8%

COc1ccc2nc3cccc([N+](=O)[O-])c3c(NCCCO)c2c1
inactive: [1]; at 1.2 µM 15% | [1]; at 3.7 µM 62% | [2]; at 1.2 µM 9% | [2]; at 3.7 µM 35% | [3]; at 1.2 µM 12% | [3]; at 3.7 µM 51% | [8]; at 1.2 µM 6% | [8]; at 3.7 µM 43% | [10]; at 1.2 µM -9% | [10]; at 3.7 µM 14% | [10]; [16] 16% | [11]; at 1.2 µM 6% | [11]; at 3.7 µM 33% | [12]; at 1.2 µM 35%
active: [1]; at 11.0 µM 94% | [1]; at 33.0 µM 97% | [1]; at 100.0 µM 97% | [2]; at 11.0 µM 75% | [2]; at 33.0 µM 94% | [2]; at 100.0 µM 97% | [3]; at 11.0 µM 92% | [3]; at 33.0 µM 96% | [3]; at 100.0 µM 96% | [4]; at 1.2 µM 87% | [4]; at 3.7 µM 93% | [4]; [16] 95% | [4]; at 11.0 µM 95% | [4]; at 33.0 µM 97% | [4]; [17] 98% | [4]; at 50.0 µM 86.8% | [4]; at 100.0 µM 97% | [5]; at 1.2 µM 93% | [5]; at 3.7 µM 96% | [5]; [16] 97% | [5]; at 11.0 µM 98% | [5]; at 33.0 µM 98% | [5]; [17] 99% | [5]; at 50.0 µM 91% | [5]; at 100.0 µM 96% | [6]; at 1.2 µM 97% | [6]; at 3.7 µM 98% | [6]; at 11.0 µM 99% | [6]; at 33.0 µM 99% | [6]; at 100.0 µM 95% | [7]; [16] 95% | [7]; [17] 98% | [7]; at 50.0 µM 82.9% | [8]; at 11.0 µM 88% | [8]; at 33.0 µM 95% | [8]; at 100.0 µM 98% | [9]; [16] 99% | [9]; [17] 99% | [9]; at 50.0 µM 89.4% | [10]; at 11.0 µM 87% | [10]; at 33.0 µM 97% | [10]; [17] 99% | [10]; at 50.0 µM 85.2% | [10]; at 100.0 µM 99% | [11]; at 11.0 µM 88% | [11]; at 33.0 µM 96% | [11]; at 100.0 µM 98% | [12]; at 3.7 µM 80% | [12]; at 11.0 µM 94% | [12]; at 33.0 µM 97% | [12]; at 100.0 µM 97% | [13]; at 1.2 µM 93% | [13]; at 3.7 µM 95% | [13]; at 11.0 µM 97% | [13]; at 33.0 µM 98% | [13]; at 100.0 µM 97% | [14]; [16] 97% | [14]; [17] 99% | [14]; at 50.0 µM 81.8% | [15]; at 1.2 µM 96% | [15]; at 3.7 µM 96% | [15]; at 11.0 µM 96% | [15]; at 33.0 µM 96% | [15]; at 100.0 µM 97%

Cc1ccnc(NS(=O)(=O)c2ccc(Nc3c4ccccc4nc4ccccc34)cc2)n1
inactive: [1]; at 1.2 µM 14% | [1]; at 3.7 µM 20% | [1]; at 11.0 µM 21% | [1]; at 33.0 µM 48% | [2]; at 1.2 µM 30% | [2]; at 3.7 µM 41% | [2]; at 11.0 µM 64% | [3]; at 1.2 µM 37% | [3]; at 3.7 µM 33% | [3]; at 11.0 µM 54% | [3]; at 33.0 µM 66% | [4]; at 1.2 µM 50% | [5]; at 1.2 µM 18% | [5]; at 3.7 µM 32% | [5]; [16] 15% | [5]; at 11.0 µM 45% | [6]; at 1.2 µM 10% | [6]; at 3.7 µM 10% | [6]; at 11.0 µM 26% | [6]; at 33.0 µM 58% | [7]; [16] 14% | [8]; at 1.2 µM 13% | [8]; at 3.7 µM 1% | [8]; at 11.0 µM 14% | [8]; at 33.0 µM 39% | [8]; at 100.0 µM 60% | [9]; [16] 17% | [9]; [17] 35% | [9]; at 50.0 µM 35.5% | [10]; at 1.2 µM -12% | [10]; at 3.7 µM -21% | [10]; [16] 26% | [10]; at 11.0 µM -20% | [10]; at 33.0 µM 30% | [10]; [17] 44% | [10]; at 100.0 µM 63% | [11]; at 1.2 µM -10% | [11]; at 3.7 µM -18% | [11]; at 11.0 µM -3% | [11]; at 33.0 µM 44% | [12]; at 1.2 µM 37% | [12]; at 3.7 µM 33% | [12]; at 11.0 µM 54% | [12]; at 33.0 µM 66% | [13]; at 1.2 µM 24% | [13]; at 3.7 µM 26% | [13]; at 11.0 µM 43% | [13]; at 33.0 µM 69% | [14]; [16] 26% | [14]; at 50.0 µM 37.7% | [15]; at 1.2 µM 16% | [15]; at 3.7 µM 19% | [15]; at 11.0 µM 36% | [15]; at 33.0 µM 65%
active: [1]; at 100.0 µM 76% | [2]; at 33.0 µM 73% | [2]; at 100.0 µM 74% | [3]; at 100.0 µM 84% | [4]; at 3.7 µM 79% | [4]; [16] 77% | [4]; at 11.0 µM 90% | [4]; at 33.0 µM 91% | [4]; [17] 90% | [4]; at 50.0 µM 84.8% | [4]; at 100.0 µM 88% | [5]; at 33.0 µM 76% | [5]; [17] 77% | [5]; at 50.0 µM 71.2% | [5]; at 100.0 µM 83% | [6]; at 100.0 µM 81% | [7]; [17] 74% | [7]; at 50.0 µM 77.6% | [10]; at 50.0 µM 76.2% | [11]; at 100.0 µM 74% | [12]; at 100.0 µM 84% | [13]; at 100.0 µM 86% | [14]; [17] 74% | [15]; at 100.0 µM 79%
